Records with an inconclusive call do not appear. Some compounds were tested as several samples or in several runs, with calls that do not always agree. Calls of active or inactive are those of the source. Unless noted, calls come from the whole dose curve; as a rule, active = well fitted curve in the direction sought with a large enough effect; inconclusive = small, poorly fitted or top-dose-only effect, or another doubt; inactive = no such curve, though single readings can be large; an effect the other way counts as inactive or inconclusive.
Legend:
[1] = High Content Imaging Cell-Based qHTS for Inhibitors of the mTORC1 Signaling Pathway in MEF Cells (AID 2667);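 note: Tsc2-/- p53-/- MEFs stably re-expressing wild-type Tsc2 exposed 24 h; series mostly up to about 38 µM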
Outline: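 WT MEFs (Tsc2-/-, p53-/- re-expressing Tsc2), in DMEM + 10% FBS, were treated with compound for 24 h at 37 C. Cells were then fixed and stained for phospho-rpS6 Ser235/236 with propidium iodide as cell count. Values are % positive cells, with thresholds set against rapamycin-treated cells.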

[2] = Cytometry Cell-Based qHTS for Inhibitors of the mTORC1 Signaling Pathway in MEF cells (AID 2668);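 note: Tsc2-/- p53-/- mouse embryonic fibroblasts stably re-expressing wild-type Tsc2; percent cells positive for phospho-rpS6 Ser235/236 relative to propidium iodide stain; series mostly up to about 38 µM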
Outline: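 Pathway inhibition in WT Tsc2-rescued Tsc2-/-, p53-/- MEFs is measured as the Alexa-488 phospho-rpS6 to propidium iodide intensity ratio after 24 hrs of compound at 37 degree Celsius. PI-stained cell number gives viability.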

[3] = Validation screen for small molecules that induce DNA re-replication in MCF 10A normal breast cells (AID 463097); note: nearly all actives have a fitted effect of over 60% in size; note: potency is the fitted concentration of half-maximal effect
Outline: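 DNA re-replication was detected as a rise in nuclei with elevated Hoechst fluorescence after a 48 hr compound exposure of MCF 10A cells at 37 C.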

[4] = molecular target: Ubiquitin carboxyl-terminal hydrolase 2 (Homo sapiens) (UniProt O75604); assay: qHTS Validation Assay for Inhibitors of Ubiquitin-specific Protease USP2a Using CHOP2 as the Reporter (AID 463106)
Outline: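 USP2 core (10 nM final) was preincubated with compound 30 min at RT in pH 8.0 Tris/CaCl2/beta-ME/CHAPS buffer. Ub-CHOP2 and reporter substrate (25 nM final each) were then added, with fluorescence (Ex 485/Em 531) read after 60 min. Data were normalized to NEM full inhibition and fitted to concentration-response curves.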

[5] = molecular target: Tumor susceptibility gene 101 protein (Homo sapiens) (UniProt Q99816); assay: qHTS Validation Assay for Iinhibitors of HIV-1 Budding by Blocking the Interaction of PTAP/TSG101 (AID 485342; calls by dose curve)
Outline: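 Fluorescence anisotropy measured PTAP-Tsg101 interaction. Final concentrations were 10 uM protein domain and 50 nM labeled peptide, equilibrated 20 min at room temperature.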

[6] = qHTS Validation Assay to Find Inhibitors of Chronic Active B-Cell Receptor Signaling (AID 485345; active = well fitted curve in the direction sought with a large enough effect in the main read-out, with a control signal flat, not every such curve was filed as active)
Outline: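 TMD8 ABC-DLBCL cells stably carrying doxycycline-inducible IkappaBalpha–green luciferase fusion plus unfused red luciferase; compounds 46 uM to 3 nM, 4 h at 37C with doxycycline. Corrected green/red luminescence ratio normalized to 10 uM MG-132 and basal cell wells; curves fitted.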

[7] = molecular target: Beta-2 adrenergic receptor (Homo sapiens) (UniProt P07550); assay: qHTS validation assay of beta-arrestin-biased ligands of beta2-adrenergic receptor (AID 485366)
Outline: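 Values derive from curve-fitted %Activity of a luminescent beta-arrestin recruitment reporter; compounds tested up to 46 microM on Tango cells for 18 hr at 37 degrees C, 5% CO2.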

[8] = Quantitative high throughput screen for delayed death inhibitors of the malarial parasite plastid, 48 hour incubation (AID 488752); note: nearly all actives have a fitted effect of over 65% in size; note: potency is the fitted concentration of half-maximal effect
Outline: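 One parasite generation (48 h, 37 C, 5% CO2) of luciferase-reporter P. falciparum in erythrocytes is run with test compound; decreased luminescence indicates inhibited growth.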

[9] = molecular target: Thioredoxin reductase 1, cytoplasmic (Rattus norvegicus) (UniProt O89049); assay: qHTS Assay for Substrates of Mammalian Selenoprotein Thioredoxin Reductase 1 (TrxR1) (AID 488772);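 note: NADPH fluorescence in the first read after selenite addition and not the 8 min delta; series mostly up to about 57 µM; a drop in NADPH fluorescence below the no-compound background marks a TrxR1 substrate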
Outline: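 Quantitative HTS in Tris-HCl buffer at pH 7.5 with EDTA and Tween-20, using rat TrxR1, 400 uM NADPH and 400 uM selenite (final). A fall in initial NADPH fluorescence relative to background marked substrate behaviour.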

[10] = molecular target: Flap endonuclease 1 (Homo sapiens) (UniProt P39748); assay: qHTS Validation Assay for the Inhibitors of Human Flap endonuclease 1 (FEN1) (AID 488816)
Outline: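 Human FEN1 (10 nM) preincubated 15 min at room temperature with compounds, then flap DNA substrate added at 50 nM final. Fluorescence read at 0 and 15 min; concentration-response fitted with four-parameter Hill equation.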

[11] = molecular target: M-phase phosphoprotein 8 (Homo sapiens) (UniProt Q99549); assay: qHTS Validation Assay for Inhibitors for MPP8 Chromodomain Interactions with Methylated Histone Tails (AID 488949); note: nearly all actives have a fitted effect of over 55% in size; note: potency is the fitted concentration of half-maximal effect
Outline: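 Disruption of the preformed MPP8–trimethyl-H3K9 peptide complex (both 50 nM, 30 min, RT) is measured after 30 min compound exposure, using AlphaScreen proximity beads; aurintricarboxylic acid titration serves as plate control.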

[12] = molecular target: Chromobox protein homolog 1 (Homo sapiens) (UniProt P83916); assay: qHTS Validation Assay for Inhibitors of HP1-beta Chromodomain Interactions with Methylated Histone Tails (AID 488953); note: nearly all actives have a fitted effect of over 50% in size; note: potency is the fitted concentration of half-maximal effect
Outline: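 Measured as loss of AlphaScreen luminescence from streptavidin donor and nickel acceptor beads (10 ug/mL final) bridging HP1-beta and biotin-H3(1-18)K9me3, each 50 nM. Compounds met the preassembled complex for 30 min at RT.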

[13] = molecular target: Methanococcus maripaludis chaperonin (MmCpn) (UniProt Q6LX38); assay: High-Throughput Screening for Modulators of Cytosolic Chaperonin Activity: MmCpn Primary Screen (AID 488978);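 note: 50 nM MmCpn enzyme hydrolysing 30 µM ATP at 37 °C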
Outline: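 Measures ATPase turnover of the M. maripaludis chaperonin (50 nM final) against 30 uM ATP over 10 min at 37C, with compound added 5 min beforehand at room temperature. ADP is quantified by HTRF immunodetection.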

[14] = molecular target: Transient receptor potential cation channel subfamily V member 1 (Homo sapiens) (UniProt Q8NER1); assay: HTS Assay for Compounds that Act as Enhancers of the Vanilloid Receptor 1 (AID 488979)
Outline: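 TRPV1 cells loaded with Fluo-8 calcium dye; compound added and Ca2+ signal (ex 480/em 520 nm) followed 3 min, then capsaicin at EC20 added and read 2 more min to detect enhancement.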

[15] = molecular target: Thyrotropin receptor (Homo sapiens) (UniProt P16473); assay: qHTS Assay for Antagonists of the Thyroid Stimulating Hormone Receptor (AID 488980); note: series mostly up to about 58 µM
Outline: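 Cells expressing human TSHR (HEK293) are dispensed in HBSS/HEPES containing 70 uM RO 20-1724, compound is added, then TSH at EC80 (4 nM final). Antibody in lysis buffer follows, 30 minutes at room temperature before HTRF detection.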

[16] = molecular target: DNA polymerase III PolC-type (Bacillus subtilis (strain 168)) (UniProt P13267); assay: qHTS Validation Assay for the Inhibitors of DNA Replication in Gram-Positive Bacteria (AID 485295);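 note: reconstituted holoenzyme with PolC plus beta clamp SSB and primase; PicoGreen fluorescence of double-stranded DNA made on primed circular M13 template; series mostly up to about 57 µM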
Outline: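 Primed replication of single-stranded M13Gori by a four-protein B. subtilis holoenzyme is measured at room temperature. Double-stranded product is quantified by PicoGreen fluorescence after an EDTA stop; inhibition is scaled between DMSO and EDTA controls.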

[17] = molecular target: Thioredoxin reductase 1, cytoplasmic (Rattus norvegicus) (UniProt O89049); assay: qHTS Assay for Inhibitors of Mammalian Selenoprotein Thioredoxin Reductase 1 (TrxR1) (AID 488773); conditions: Potency: inhibition;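 note: drop in NADPH fluorescence over an 8 min run after selenite addition; series mostly up to about 57 µM; nearly all actives have a fitted effect of over 40% in size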
Outline: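 Steps: enzyme (90 nM) plus NADPH (400 uM final), 5 min at ~22 deg C; compound added, 15 min; selenite (400 uM final) added; fluorescence followed for 8 min. Concentration-response curves derived from the normalized delta values.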

[18] = molecular target: D(1A) dopamine receptor (Homo sapiens) (UniProt P21728); assay: HTS Assay for Allosteric Agonists of the Human D1 Dopamine Receptor: Primary Screen for Agonists (AID 488981)
Outline: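 Tetracycline-induced HEK293 Trex D1 cells with forced coupling to calcium, loaded with no-wash calcium dye; kinetic fluorescence read 180 s after compound addition for agonism, then a further 180 s after an EC20 dopamine challenge for potentiation.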

[19] = Quantitative high throughput screen for delayed death inhibitors of the malarial parasite plastid, 96 hour incubation (AID 488745); note: nearly all actives have a fitted effect of over 70% in size; note: potency is the fitted concentration of half-maximal effect
Outline: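 Growth of reporter-bearing P. falciparum in red cells is measured after 96 h with compound, covering two erythrocytic cycles. Luminescence from the integrated luciferase serves as the growth signal.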

[20] = molecular target: ATP-dependent 6-phosphofructokinase (Trypanosoma brucei brucei) (UniProt O15648); assay: qHTS Validation Assay to Find Inhibitors of T. brucei phosphofructokinase (AID 485368); note: potency is the fitted concentration of half-maximal effect
Outline: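 Enzyme reaction in triethanolamine buffer pH 8.0 with 5 mM MgCl2, 0.01% Tween20 and 0.1% BSA; PFK 1.25 nM, F6P 0.5 mM, ATP 0.1 mM, 45 min RT. ADP quantified by ADP-Glo.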

Measured: Potency

Chain of D(1A) dopamine receptor (Homo sapiens) (P21728 whole entry, looked up): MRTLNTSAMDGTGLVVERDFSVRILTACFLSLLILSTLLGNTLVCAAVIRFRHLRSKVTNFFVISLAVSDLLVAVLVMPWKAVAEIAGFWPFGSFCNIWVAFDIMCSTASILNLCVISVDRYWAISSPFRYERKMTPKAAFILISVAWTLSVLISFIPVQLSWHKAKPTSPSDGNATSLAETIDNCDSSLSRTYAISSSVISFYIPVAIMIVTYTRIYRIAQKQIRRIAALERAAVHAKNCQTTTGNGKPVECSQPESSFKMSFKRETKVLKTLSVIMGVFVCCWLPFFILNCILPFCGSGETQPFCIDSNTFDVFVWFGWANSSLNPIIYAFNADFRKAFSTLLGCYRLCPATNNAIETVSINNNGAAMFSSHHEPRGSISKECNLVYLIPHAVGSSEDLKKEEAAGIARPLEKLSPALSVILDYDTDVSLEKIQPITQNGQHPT
Chain of Transient receptor potential cation channel subfamily V member 1 (Homo sapiens) (Q8NER1 whole entry, looked up): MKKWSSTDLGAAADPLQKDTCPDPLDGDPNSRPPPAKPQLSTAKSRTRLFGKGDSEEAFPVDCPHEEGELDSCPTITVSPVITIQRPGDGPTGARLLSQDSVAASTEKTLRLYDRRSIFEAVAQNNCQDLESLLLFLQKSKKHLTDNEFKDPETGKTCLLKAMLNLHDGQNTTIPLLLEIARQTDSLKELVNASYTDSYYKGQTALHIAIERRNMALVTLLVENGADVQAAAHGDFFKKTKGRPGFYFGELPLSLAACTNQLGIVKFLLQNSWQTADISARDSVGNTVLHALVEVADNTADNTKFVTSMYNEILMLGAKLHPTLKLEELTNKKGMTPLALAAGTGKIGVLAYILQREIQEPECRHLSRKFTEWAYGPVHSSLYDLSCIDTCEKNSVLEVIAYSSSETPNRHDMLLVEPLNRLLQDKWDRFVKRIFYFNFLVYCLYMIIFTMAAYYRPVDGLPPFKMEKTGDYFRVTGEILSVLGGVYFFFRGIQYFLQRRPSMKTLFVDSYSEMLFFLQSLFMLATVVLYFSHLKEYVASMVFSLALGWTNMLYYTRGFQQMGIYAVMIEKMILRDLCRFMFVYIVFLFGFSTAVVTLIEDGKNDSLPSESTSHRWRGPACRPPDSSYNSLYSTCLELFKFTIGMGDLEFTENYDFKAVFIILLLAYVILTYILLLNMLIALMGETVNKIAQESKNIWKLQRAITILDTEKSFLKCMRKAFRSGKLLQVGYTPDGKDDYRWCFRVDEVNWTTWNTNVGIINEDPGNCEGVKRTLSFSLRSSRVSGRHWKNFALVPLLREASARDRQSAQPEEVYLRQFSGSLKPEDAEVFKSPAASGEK
Chain of M-phase phosphoprotein 8 (Homo sapiens) (Q99549 whole entry, looked up): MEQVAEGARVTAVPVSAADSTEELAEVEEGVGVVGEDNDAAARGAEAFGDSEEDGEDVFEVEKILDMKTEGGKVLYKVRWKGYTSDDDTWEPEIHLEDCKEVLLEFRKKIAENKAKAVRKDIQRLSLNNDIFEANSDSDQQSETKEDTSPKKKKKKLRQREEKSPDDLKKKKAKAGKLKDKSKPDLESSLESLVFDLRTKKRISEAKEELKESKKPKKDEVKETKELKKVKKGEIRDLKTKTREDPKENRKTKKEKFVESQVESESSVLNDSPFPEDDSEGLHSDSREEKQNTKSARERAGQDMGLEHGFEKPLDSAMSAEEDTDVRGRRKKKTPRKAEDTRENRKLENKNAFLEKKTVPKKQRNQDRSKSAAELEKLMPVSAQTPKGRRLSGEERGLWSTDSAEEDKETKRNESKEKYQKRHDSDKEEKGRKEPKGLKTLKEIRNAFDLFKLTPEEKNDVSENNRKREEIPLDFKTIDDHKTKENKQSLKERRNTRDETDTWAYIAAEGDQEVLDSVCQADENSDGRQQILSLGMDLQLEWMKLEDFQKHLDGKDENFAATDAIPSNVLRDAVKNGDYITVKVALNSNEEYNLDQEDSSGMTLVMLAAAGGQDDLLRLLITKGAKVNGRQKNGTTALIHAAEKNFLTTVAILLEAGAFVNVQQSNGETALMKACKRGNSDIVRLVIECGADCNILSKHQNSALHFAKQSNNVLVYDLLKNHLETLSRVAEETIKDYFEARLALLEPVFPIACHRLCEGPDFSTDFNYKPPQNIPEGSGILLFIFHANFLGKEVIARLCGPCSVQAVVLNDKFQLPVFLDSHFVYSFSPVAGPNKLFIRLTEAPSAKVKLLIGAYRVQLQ
Chain of DNA polymerase III PolC-type (Bacillus subtilis (strain 168)) (P13267 whole entry, looked up): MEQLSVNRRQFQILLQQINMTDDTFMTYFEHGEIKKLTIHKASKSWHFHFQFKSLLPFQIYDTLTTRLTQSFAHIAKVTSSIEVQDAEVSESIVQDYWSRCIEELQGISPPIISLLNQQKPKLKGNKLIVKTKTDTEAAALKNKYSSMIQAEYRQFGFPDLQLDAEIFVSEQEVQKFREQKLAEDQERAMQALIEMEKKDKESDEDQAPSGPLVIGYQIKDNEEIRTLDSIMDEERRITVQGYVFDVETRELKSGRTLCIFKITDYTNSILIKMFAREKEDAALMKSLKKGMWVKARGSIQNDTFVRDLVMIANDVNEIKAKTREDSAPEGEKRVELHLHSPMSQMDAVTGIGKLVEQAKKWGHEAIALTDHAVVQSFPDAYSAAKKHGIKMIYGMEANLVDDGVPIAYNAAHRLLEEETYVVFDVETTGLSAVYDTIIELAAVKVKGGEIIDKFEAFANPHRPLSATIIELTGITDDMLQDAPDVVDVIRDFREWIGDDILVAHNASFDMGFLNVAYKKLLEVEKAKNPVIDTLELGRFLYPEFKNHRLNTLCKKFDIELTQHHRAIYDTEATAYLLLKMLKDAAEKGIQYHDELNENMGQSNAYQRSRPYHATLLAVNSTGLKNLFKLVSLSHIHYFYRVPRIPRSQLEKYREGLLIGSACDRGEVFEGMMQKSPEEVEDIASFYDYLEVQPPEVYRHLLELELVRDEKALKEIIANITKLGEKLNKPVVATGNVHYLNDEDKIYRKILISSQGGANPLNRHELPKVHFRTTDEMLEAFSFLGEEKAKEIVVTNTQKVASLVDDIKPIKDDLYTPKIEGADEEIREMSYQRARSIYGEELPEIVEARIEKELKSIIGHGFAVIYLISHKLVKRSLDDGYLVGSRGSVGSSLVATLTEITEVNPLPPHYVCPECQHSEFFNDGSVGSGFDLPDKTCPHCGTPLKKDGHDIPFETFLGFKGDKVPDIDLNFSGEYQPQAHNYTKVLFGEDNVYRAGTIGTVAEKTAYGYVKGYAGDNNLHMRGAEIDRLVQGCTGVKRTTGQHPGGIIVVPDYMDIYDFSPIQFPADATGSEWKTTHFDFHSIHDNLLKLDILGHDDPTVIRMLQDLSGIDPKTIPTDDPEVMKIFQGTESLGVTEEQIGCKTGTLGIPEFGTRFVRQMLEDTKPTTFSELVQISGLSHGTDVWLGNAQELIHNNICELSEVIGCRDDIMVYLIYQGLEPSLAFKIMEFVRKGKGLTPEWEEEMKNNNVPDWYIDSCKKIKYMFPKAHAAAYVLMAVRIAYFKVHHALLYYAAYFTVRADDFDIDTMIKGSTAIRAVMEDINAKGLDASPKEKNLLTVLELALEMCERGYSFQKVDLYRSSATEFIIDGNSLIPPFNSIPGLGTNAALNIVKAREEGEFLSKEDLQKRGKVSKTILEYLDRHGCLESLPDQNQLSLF
Chain of Ubiquitin carboxyl-terminal hydrolase 2 (Homo sapiens) (O75604 whole entry, looked up): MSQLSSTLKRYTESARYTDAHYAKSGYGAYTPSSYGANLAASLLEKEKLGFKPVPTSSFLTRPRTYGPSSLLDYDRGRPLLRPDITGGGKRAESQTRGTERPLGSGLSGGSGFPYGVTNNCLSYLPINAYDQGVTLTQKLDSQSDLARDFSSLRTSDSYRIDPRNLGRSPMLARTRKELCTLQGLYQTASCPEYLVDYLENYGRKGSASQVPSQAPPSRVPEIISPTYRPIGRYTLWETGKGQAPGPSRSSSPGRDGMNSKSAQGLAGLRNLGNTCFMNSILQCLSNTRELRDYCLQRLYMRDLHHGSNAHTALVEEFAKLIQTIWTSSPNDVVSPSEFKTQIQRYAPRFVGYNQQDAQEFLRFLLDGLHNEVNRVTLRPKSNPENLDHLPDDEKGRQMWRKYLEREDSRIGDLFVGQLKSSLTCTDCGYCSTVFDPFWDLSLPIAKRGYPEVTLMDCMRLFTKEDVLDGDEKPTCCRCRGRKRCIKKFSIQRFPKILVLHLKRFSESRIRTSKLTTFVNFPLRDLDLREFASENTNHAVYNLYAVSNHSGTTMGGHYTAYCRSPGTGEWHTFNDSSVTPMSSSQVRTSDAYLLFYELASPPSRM
Chain of Chromobox protein homolog 1 (Homo sapiens) (P83916 whole entry, looked up): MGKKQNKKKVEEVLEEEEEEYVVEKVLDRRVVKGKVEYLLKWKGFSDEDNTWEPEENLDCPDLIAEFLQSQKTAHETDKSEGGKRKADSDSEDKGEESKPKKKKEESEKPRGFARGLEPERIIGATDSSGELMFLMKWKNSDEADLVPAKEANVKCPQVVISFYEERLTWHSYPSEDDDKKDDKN
Chain of Beta-2 adrenergic receptor (Homo sapiens) (P07550 whole entry, looked up): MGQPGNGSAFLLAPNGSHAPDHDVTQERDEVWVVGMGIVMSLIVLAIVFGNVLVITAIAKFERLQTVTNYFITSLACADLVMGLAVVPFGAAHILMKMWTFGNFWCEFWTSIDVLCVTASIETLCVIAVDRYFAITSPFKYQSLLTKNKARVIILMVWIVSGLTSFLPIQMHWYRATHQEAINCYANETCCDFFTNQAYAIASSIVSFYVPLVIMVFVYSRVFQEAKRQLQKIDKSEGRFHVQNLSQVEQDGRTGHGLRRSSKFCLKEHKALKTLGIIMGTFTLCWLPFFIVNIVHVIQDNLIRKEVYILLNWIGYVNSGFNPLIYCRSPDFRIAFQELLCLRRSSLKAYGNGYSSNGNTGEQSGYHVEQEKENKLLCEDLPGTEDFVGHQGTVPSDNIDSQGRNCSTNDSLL

Oc1ccc(C2CNCc3sccc32)cc1O (stereo not given)
not listed: [16] | [17] | [18] | [19] | [20]
inactive: all other assays above

COc1ccc(/C=C/C(=O)Nc2ccccc2C(=O)O)cc1OC
not listed: [6] | [8] | [10] | [12] | [19] | [20]
inactive: all other assays above

C=C[C@@H]1CN2CC[C@@H]1C[C@H]2[C@H](O)c1ccnc2ccc(OC)cc12
active: [19] 0.0329 µM | [8] 0.0928 µM
not listed: [4] | [10] | [11] | [14] | [15] | [17] | [20]
inactive: all other assays above

O=C(O)CCCC[C@@H]1CCSS1
not listed: [16] | [20]
inactive: all other assays above

Oc1cc2c(cc1O)CN(C(=S)NCCc1ccc(Cl)cc1)CCC2
39.8 µM (active) and inactive: [11]
active: [3] 3.55 µM | [12] 44.7 µM
not listed: [6] | [8] | [16] | [17] | [19] | [20]
inactive: all other assays above

Cc1ccc(O)c(N=Nc2ccccc2)n1
active: [20] 15.1 µM | [12] 44.7 µM
not listed: [11] | [16] | [17] | [18]
inactive: all other assays above

CN1CC(=O)N/C1=N/C(=O)Nc1cccc(Cl)c1
not listed: [3] | [8] | [14] | [15] | [19]
inactive: all other assays above

Nc1ncnc2c1ncn2[C@@H]1O[C@H](COP(=O)(O)CP(=O)(O)OP(=O)(O)O)[C@@H](O)[C@H]1O
not listed: [3] | [8] | [11] | [14] | [15] | [18] | [19]
inactive: all other assays above

OCC1O[C@H](O)C(Cl)C(O)C1O (stereo not given in full)
not listed: [6] | [11] | [20]
inactive: all other assays above

CCC1C(=O)OCC1Cc1cncn1C (stereo not given)
not listed: [3] | [8] | [10] | [11] | [14] | [15] | [17] | [19]
inactive: all other assays above

O=C(O)[C@@H]1C[C@H](C(=O)O)N1
not listed: [16]
inactive: all other assays above

O=C(O)c1cc(=O)c2ccccc2[nH]1
active: [12] 0.0474 µM
not listed: [8] | [11] | [16] | [20]
inactive: all other assays above

Ic1ccc(N2CCN(Cc3c[nH]c4ncccc34)CC2)cc1
active: [12] 44.7 µM
not listed: [3] | [20]
inactive: all other assays above

COc1cc(C(O)CO)ccc1OS(=O)(=O)O (stereo not given)
not listed: [16] | [20]
inactive: all other assays above

COC(=O)c1c(C)[nH]c(C)c1C(=O)c1ccccc1Cc1ccccc1
active: [19] 11.7 µM | [8] 9.28 µM | [12] 44.7 µM
39.8 µM (active) and inactive: [11]
not listed: [6] | [20]
inactive: all other assays above

CN1CCc2cc(NC(=O)Nc3cccnc3)ccc21
not listed: [6] | [8] | [12] | [19] | [20]
inactive: all other assays above

CN(C)C(N)=NCCC[C@H](N)C(=O)O
not listed: [16]
inactive: all other assays above

Reference: PubChem BioAssay (NCATS)
